# According to ChEMBL document CHEMBL3988442, “University of Dundee, Small-Polar-MMV Screening Library” (2021):
# Out of some 48,000 compounds screened, about 13,000 (27%) showed an effect of 50% or more. Some of the results follow.
# Test system: Wolbachia pipientis
# Assay: Anti-Wolbachia Cell-Based Screen
# Format: functional
# Set-up: scale not given: in the data most compounds retested in dose-response had high values
# Settings: 5 µM
row,SMILES,Percent Effect [%]
1,CCCC1CCCN(C(=O)Nc2ccnc(C(=O)N(C)C)c2)CC1 (configuration not stated),-1.886
2,Cn1cnc(S(=O)(=O)N2CC3(CCN(c4ccccc4)C3)C2)c1.O=C(O)C(F)(F)F,94.4
3,Cc1csc(NC(=O)C2CSCCC(=O)N2)n1 (configuration not stated),-7.391
4,NC(=O)c1nc(-c2cccc(Cl)c2)oc1N,102.5
5,O=C(NC1CC(=O)N(C2Cc3ccccc3C2)C1)c1csnn1 (configuration not stated),-8.023
6,CC(C)NC(=O)CS(=O)(=O)Cc1cc(Cl)c2c(c1)OCCO2,2.891
7,Cn1c(SCC(=O)NC(C)(C#N)C2CC2)nc2ccccc21 (configuration not stated),-4.187
8,Cc1ncsc1CNC(=O)N(Cc1ccccc1)CC(C)(C)O,-10.76
9,CN(C)CCN1CCCC12CCN(C(=O)c1cccn1C)CC2.O=C(O)C(F)(F)F.O=C(O)C(F)(F)F,-18.28
10,Cc1nnc(CN(C)C2CCN(CCc3cccs3)C2)n1C (configuration not stated),4.049
11,CNC(=O)CCc1cc(C2CCCN2S(C)(=O)=O)nc(C)n1 (configuration not stated),95.26
12,COc1ncccc1CNC(=O)N1CCC(CN2CCOCC2)CC1,-11.8
13,COc1cccc2[nH]cc(CCNC(=O)N3CCC[C@H]3CO)c12,0.855
14,O=C(NCC(O)c1ccoc1)Nc1cccs1 (configuration not stated),112.3
15,O=C(CCC1CCCC1)N1C[C@H]2CC[C@@H]1CN(Cc1ccncc1)C2,3.308
16,COC[C@@]12CCO[C@@H]1CCN(Cc1ccccc1OC)C2.O=C(O)C(F)(F)F,-18.26
17,CC(=O)NC1CCN(c2ncnc3c2c(C)nn3C)C1 (configuration not stated),-10.72
18,CC(C)CN1CCCC12CCN(c1nncs1)C2.O=C(O)C(F)(F)F (configuration not stated),16.12
19,Cn1cnc2c1CCN(C(C(=O)N1CCCCC1)c1ccccc1)C2 (configuration not stated),18.33
20,c1csc(-c2nc(CN3CCn4c(nnc4C4CC4)C3)co2)c1,-3.067
21,CCS(=O)(=O)N1Cc2nccn2CC(Cn2cncn2)C1 (configuration not stated),101.6
22,CC(C)Cn1cc(C(=O)NC2CCS(=O)(=O)C2)c2ccccc2c1=O (configuration not stated),107.3
23,CCC1CCCCN1Cc1ncc(C(C)(C)C)o1 (configuration not stated),88.88
24,Clc1cccc2c1CCN(Cc1nc(CC3CC3)no1)C2,-15.7
25,CC(=O)N1C[C@H](NS(=O)(=O)N2CCOCC2)[C@@H](c2ccc(C)o2)C1,-11.37
26,CN(Cc1nccn1C)CC1CCOc2ccccc2C1 (configuration not stated),12.56

row,SMILES,Percent Effect [%]
1,COc1cccc(CN2C[C@@H]3COC[C@]3(CNC(=O)C3CC3)C2)c1.O=C(O)C(F)(F)F,100.6
2,CCCS(=O)(=O)N1CCN(c2cc(-n3cccc3)nc(C)n2)CC1,64.17
3,Cc1cccc(CN2CCCC3(CCN(c4cccnc4)C3=O)C2)n1 (configuration not stated),-4.562
4,CC(C)Oc1ncc(C(=O)N2CCc3ccc(O)cc3C2)cc1Cl,-26.56
5,CN(CCO)Cc1nnc(C2CCN(C(=O)c3ccccc3)CC2)n1C,8.451
6,O=C(CCC1CCCO1)NCc1ccc(Br)cc1F (configuration not stated),24.29
7,COCc1ncn(Cc2nc(-c3ccc(OC)cc3F)oc2C)n1,-0.9498
8,CCC1COCCN1C(=O)CNC(=O)c1ccoc1C (configuration not stated),-13.26
9,Cc1ccc(NC(=O)CN2CCCNC2=O)c(SC(F)(F)F)c1,-6.443
10,COc1ccc(NC(=O)C2CCCO2)cc1OCc1cccnc1 (configuration not stated),5.381
11,CN(CCN1CCN(c2ccccc2)CC1)C(=O)Nc1ccccn1,-17.55
12,CCCNc1nc(CS(=O)(=O)c2ccccc2)cs1,-6.524
13,Cc1cnn(CCNCc2ccccc2Oc2cccnc2)c1,8.919
14,Cc1cc(C(=O)O)cc(S(=O)(=O)Nc2ccc3c(c2)OCO3)c1C,13.44
15,Cc1noc(CCCNC(=O)C2CSCN2C(=O)C(C)(C)C)n1 (configuration not stated),-2.864
16,Cc1cc(N(C)C)nc(N2CCN(C(C)c3nc(C)no3)CC2)n1 (configuration not stated),5.095
17,Cc1nc2c(c(NCC(c3ccccc3C)N(C)C)n1)CCNC2 (configuration not stated),96.84
18,Cc1ccc(-c2cccc(N3CCC(NC4CCOCC4)CC3)c2)cc1,106.4
19,CCc1nccn1CC(=O)N1C[C@H]2CC[C@@H]1CN(c1ncccn1)C2,11.21
20,O=C(CCOCC(F)(F)F)N1CCCC(n2ccnc2)C1 (configuration not stated),105.8
21,Cc1ccc(-n2nnc(C(=O)NS(C)(=O)=O)c2C2CC2)cc1,-4.729
22,Cc1n[nH]c(C)c1CCCN(C)Cc1c[nH]nc1-c1ccc(F)cc1,-0.8434
23,Cc1nc2c(c(N(C)Cc3ccccc3-n3cccn3)n1)CCNCC2,14.94
24,CCc1nccn1CCCNC(=O)c1cnn(-c2ccccc2OC)c1,86.43
25,O=C(O)C(F)(F)F.O=C(c1cccc(O)c1)N1CCC2(CCN2c2ncccn2)C1 (configuration not stated),103.8
26,Cc1ccc(OC[C@@H]2CNC[C@H](C(=O)NCC3CCCO3)C2)cn1 (some centres not stated),2.624

row,SMILES,Percent Effect [%]
1,Cc1cc(CN(CCO)c2ccccc2)on1,-2.201
2,CC1(C(=O)NCc2cccc(C(F)(F)F)c2)CCOCC1,102.7
3,CS(=O)(=O)c1cccc(C(=O)NCC2Cc3ccccc3O2)c1 (configuration not stated),-50.83
4,C=C(C)CN1CCC(c2n[nH]c(C3CC3)n2)CC1,-34.27
5,Cc1cnn(CC2CCCCN2CCC(=O)Nc2cc(C)on2)c1 (configuration not stated),2.664
6,CN(C)C1CC2(CCN(C(=O)NC3CC3)CC2)c2ccccc21.O=C(O)C(F)(F)F (configuration not stated),-41.61
7,CCCC(=O)N1CCC2(CC1)COC2,-43.8
8,Cc1ncsc1C(=O)NCC1CCC2(CCNCC2)CO1.Cl (configuration not stated),-19.17
9,O=C(N[C@H]1CCCC[C@@H]1O)c1ccc2nc(-c3ccccc3)[nH]c2c1,121.7
10,c1coc(CNc2nnc(Cc3ccsc3)o2)c1,-2.731
11,C/C=C(\C)CN1C[C@H](NC(=O)c2cnc(O)cn2)C[C@H]1C(=O)NCC,-10.14
12,COCCC(=O)N1CCCCC1c1ccc(F)cc1 (configuration not stated),-2.369
13,CSCC(=O)NC1CCN(C(C)c2ccccc2)CC1 (configuration not stated),-9.489
14,CN(c1cccnn1)[C@@H]1CC[C@@H]2CN(Cc3cccc(C(=O)O)c3)C[C@@H]21,111.9
15,COCc1nn(C(C)C)c2c1CCN(Cc1cccs1)C2.O=C(O)C(F)(F)F,0.7419
16,CN1Cc2cc(F)ccc2N(CC(O)C(F)(F)F)CCC1=O (configuration not stated),104.4
17,Cc1nn(C)cc1C(=O)N1CCCn2nc(CN3CC[C@H](F)C3)cc2C1,10.52
18,OCCOc1cc(F)ccc1NCc1nc(-c2cccs2)no1,14.46
19,Cc1cc(NC(=O)CN2CCc3nn(C)c(=O)cc3C2)on1,-13.84
20,Cc1oncc1C(=O)N1CCCc2c(C#N)nn(C)c2C1,10.9
21,Cc1csc(N2CCN(C(=O)CCc3ccccn3)CC2)n1,1.737
22,O=C(NCC(O)c1cccs1)c1ccco1 (configuration not stated),-9.342
23,Cc1cc(C(=O)NS(C)(=O)=O)ccc1I,1.042
24,c1coc(-c2nc(CNC3CCCNC3)no2)c1 (configuration not stated),116.1
25,CSc1ncccc1C(=O)NCCC(O)c1cccs1 (configuration not stated),13.17
26,Cc1noc(C)c1CNC(=O)c1ccc(NC2CC2)nc1,4.161

row,SMILES,Percent Effect [%]
1,CCOc1ccc(NC(C)C(=O)NCCc2cccs2)cc1CO (configuration not stated),-30.37
2,CCn1nc(C)c(CN(CCOC)C(=O)c2ccccc2N(C)C)c1C,-7.863
3,CCc1nc(CN2CCCN(C(=O)c3ccccc3)CC2)cs1,5.45
4,Cc1nn(C)c(N2CCOCC2)c1CNCc1ccc(C(C)O)cc1 (configuration not stated),111.2
5,CCCn1nnnc1CSc1nccn1C,1.571
6,CC(C)C(=O)N1CCCC(c2cc(C(F)F)n3ncnc3n2)C1.Cl (configuration not stated),-4.51
7,CC1=N[C@@]2(CC[C@@H]3CN(Cc4cccc(Cl)c4)C[C@@H]32)C(=O)N1CC1CC1.O=C(O)C(F)(F)F,106.8
8,Cc1cnn(CC2CCCN2C(=O)c2csc(C(C)C)n2)c1 (configuration not stated),113.9
9,O=S(=O)(Nc1cnn(C2CCOCC2)c1)c1c(F)cccc1F,-13.72
10,CC(=O)N1CC[C@H]2OCC[C@@]2(C(=O)NCc2ccco2)C1,16.6
11,CC(=O)N1CCC2(CC1)[C@@H]1CN(C(=O)N(C)C)C[C@@H]1C(=O)N2C,-8.179
12,COCCOc1ccccc1CNCC1COC2(CCCC2)O1 (configuration not stated),0.05602
13,NC(=O)C1CCN(C(=O)CSC2CCCc3ccccc32)CC1 (configuration not stated),-6.301
14,CN(C)C1(CNC(=O)Cc2ccc(F)cc2)CCOCC1,-8.041
15,Cn1cnc2c1C(COCC1CC1)CN(Cc1ccc3c(c1)OCO3)C2.O=C(O)C(F)(F)F.O=C(O)C(F)(F)F (configuration not stated),34.98
16,Cn1cc(-c2cnc(N3CCCC3)nc2)cc1C(=O)O,-13.43
17,Cn1cccc1C(=O)N1CCC2(CCN2c2ncccn2)C1.O=C(O)C(F)(F)F (configuration not stated),93.48
18,CCOC(=O)N1CC(=O)N(Cc2cccc(OC)c2OC)CC(O)C1 (configuration not stated),107.9
19,CN1CCN(CC2CC2)C(=O)C12CCN(C(=O)c1ccnnc1)CC2.O=C(O)C(F)(F)F,-9.864
20,Cc1cc2[nH]cc(C(=O)N3CCCCC3c3ccc(F)cc3)c(=O)n2n1 (configuration not stated),-0.32
21,CN(C)c1ncccc1CNC(=O)NCc1ccc(Cl)s1,103.5
22,CN(C(=O)c1ccccc1F)[C@@H]1CC[C@@H](O)[C@@H]1O,107.7
23,O=C(c1ccc(-n2ccnc2)nn1)N1CCCCC1Cn1cccn1 (configuration not stated),-18.3
24,O=C(CN1CCCC(c2ccc(C(=O)O)cc2)C1)NC1CC1 (configuration not stated),-9.643
